# Source: PubChem BioAssay (National Center for Advancing Translational Sciences (NCATS))
# Rows were chosen to be rich in hits. Some 9.2% of all compounds tested hit in one or more screens of this group.
# SMN2 splice up: increases expression of the SMN2 splice variant | HEK293 SMN2-luciferase splicing reporter, luminescence, 30-36 h | hit rate 2.8% among 210,000 | Potency, µM (top dose mostly 46.1 µM), without a hit: top-dose activity change, positive = activation, hits mostly activators; further: % of control where 0% means no effect; nearly all actives have a fitted effect of over 55% in size
#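 qHTS luciferase splicing reporter: luminescence rises when SMN2 exon 7 is included in transfected HEK293 cells. Compound exposure lasted 30-36 h at 37C, with 4.5 mM final sodium butyrate as control, followed by a ONE-Glo read.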
# ELG1 genotoxic: induces genotoxicity in HEK293T cells with luciferase-tagged ELG1; AID 504466; hit rate 1.3% among 330,000; HEK293T ELG1-luciferase reporter, luminescence, 16 h; Potency, µM (titrated, usually from 46 µM), for inactives: at the top dose activity change, positive = activation, usual class: activators; further: % of control where 0% means no effect; nearly all actives have a fitted effect of over 60% in size
#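 ELG1-luciferase HEK293T cells, 2,000/well; compound pinned in; 16 hr, 37 °C, 5% CO2; ONE-Glo, 30 min RT; luminescence on CCD imager.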
# NPC1 promoter act: activators of NPC1 promoter; Potency, µM (top dose mostly 9.22 µM), for inactives: at the highest dose activation, most hits filed as activators; hit rate 2.4% among 320,000; Huh7 NPC1 promoter luciferase reporter, 24 h; further: % of control where 0% means no effect; nearly all actives have a fitted effect of over 60% in size
#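 Stable NPC1-promoter luciferase Huh7 line; cpd (DMSO) 24 h, 37 °C, 5% CO2; Amplite luciferase reagent 10 min RT; luminescence readout. qHTS format.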
# ELG1 repair inh: ELG1-dependent DNA repair inhibition. hit rate 2.3% among 330,000. Potency, µM (series often up to 46.1 µM), for the others: at the top dose activity change, negative = inhibition, actives largely listed as inhibitors. HEK293T ELG1-luciferase reporter, luminescence, 16 h; DNA damage induced by 5-fluorouridine; further: on the % scale 0 is the no-effect control and ±100 the full control effect; nearly all actives have a fitted effect of over 55% in size
#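 In this reporter screen, reduction of luminescence relative to DMSO vehicle indicated activity. Compounds and 5-fluorouridine were added together to 2,000 cells per well, incubated for 16 hr at 37 °C, then developed with ONE-Glo.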
# Rab9 prom act: activators of Rab9 promoter; Huh7 Rab9 promoter-luciferase reporter, luminescence, 24 h; Potency, µM (doses to about 9.22 µM), for the others: top-dose activation, negative = inhibition, most hits filed as activators; hit rate 2.8% among 320,000; further: % of control where 0% means no effect; nearly all actives have a fitted effect of over 60% in size
#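 Steps: seed 1500 Huh7 Rab9-luc cells per well, rest 2 h at 37 °C; add compound in DMSO; incubate 24 h; add luciferase reagent, 10 min ambient; read luminescence.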
# FLuc modulator: inhibits or activates purified firefly luciferase, miR-21 counter-screen | purified FLuc, Km substrates, luminescence inhibition | hit rate 6.9% among 360,000 | Potency, µM (titrated, usually from 57.5 µM), without a hit: top-dose activity change, negative = inhibition, hits mostly inhibitors | P08659;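 further: plate controls were vehicle for no effect and reference inhibitor for full effect; nearly all actives have a fitted effect of over 55% in size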
# Target sequence (P08659 whole entry, looked up): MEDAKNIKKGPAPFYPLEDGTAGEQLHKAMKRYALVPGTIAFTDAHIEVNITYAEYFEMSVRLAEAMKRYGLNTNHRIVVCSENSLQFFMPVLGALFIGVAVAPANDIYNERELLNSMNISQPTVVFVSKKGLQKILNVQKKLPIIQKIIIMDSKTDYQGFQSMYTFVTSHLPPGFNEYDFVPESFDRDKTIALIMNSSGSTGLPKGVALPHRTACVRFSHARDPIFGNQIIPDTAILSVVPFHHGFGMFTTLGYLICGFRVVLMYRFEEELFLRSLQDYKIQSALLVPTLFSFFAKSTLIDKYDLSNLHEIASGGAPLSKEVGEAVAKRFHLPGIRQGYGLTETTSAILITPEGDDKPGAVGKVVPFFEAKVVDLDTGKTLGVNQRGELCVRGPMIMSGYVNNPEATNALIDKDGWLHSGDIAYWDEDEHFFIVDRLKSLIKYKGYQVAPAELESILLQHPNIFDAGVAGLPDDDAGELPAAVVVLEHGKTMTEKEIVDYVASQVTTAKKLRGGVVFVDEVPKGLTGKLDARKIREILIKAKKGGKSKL
#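 Biochemical qHTS of compounds, final roughly 60 µM downward over six points, against 10 nM purified firefly luciferase using Km concentrations of substrates (10 uM D-luciferin, 10 uM ATP) in Tris acetate pH 7.5 buffer; luminescence output.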
# An asterisk follows results filed as active; u = inconclusive; x = no result given. The call rests on the fitted dose curve; in most records, active means well fitted curve in the direction sought with a large enough effect; inconclusive means small, poorly fitted or top-dose-only effect, or another doubt; inactive means no such curve, though single readings can be large; an effect the other way counts as inactive or inconclusive. Potency means the concentration at half of the fitted maximal effect.
SMILES,SMN2 splice up,ELG1 genotoxic,NPC1 promoter act,ELG1 repair inh,Rab9 prom act,FLuc modulator
COc1ccccc1NC(=O)c1oc2ccc(C)cc2c1C,u,u,u,u,u,9.53µM*
CC(=O)N(C)c1ccc(NC(=O)Nc2ccccc2C)cc1,12.6µM*,20.6µM*,u,u,2.82µM*,12µM*
N/C(=N/OC(=O)c1ccccc1F)c1nonc1N,10.8%,12.7%,13.0%,u,-2.1%,4.78µM*
O=C(COC(=O)c1cc(=O)[nH]c(=O)[nH]1)Nc1ccccc1F,x,0.3%,x,23.9%,x,x
Nc1ccc2oc(-c3cccc(Br)c3)nc2c1,14.1µM*,2µM*,1.12µM*,u,1.12µM*,2.69µM*
COc1ccc(NC(=O)c2c(C)nn(-c3ccccc3)c2Cl)cc1,x,2.9%,21.9%,u,16.1%,u
CCCCN(CC)C(=O)CSc1nc2c(sc(=S)n2-c2ccc(OCC)cc2)c(=O)[nH]1,-26.6%,-5.6%,-1.6%,-9.0%,0.7%,16.9µM*
Cc1ccc(N=CNc2ccc(C)cc2C)c(C)c1,x,3.5%,-4.0%,-6.0%,13.5%,15.1µM*
CCn1cc(/C=C(\NC(=O)c2ccc(C)cc2)C(=O)NCCCn2ccnc2)c2ccccc21,3.1%,x,x,x,x,-5.6%
COc1ccc(Cl)cc1NC(=O)COC(=O)C1CCCCC1,x,1.1%,-2.7%,-7.5%,0.1%,15.1µM*
COc1ccc2[nH]c(C(=O)N/N=C/c3ccccc3OC)cc2c1,x,-3.8%,-18.3%,u,-0.4%,19µM*
CCOC(=O)N1CCC(NC(=O)CSCc2nc(-c3ccc(OCC)cc3)oc2C)CC1,x,-9.2%,-1.5%,13µM*,-0.7%,-17.9%
CCOc1ccc(N/C(N)=N/c2nc(CSc3nnnn3-c3ccccc3)cc(=O)[nH]2)cc1,x,11.8%,-2.7%,-0.8%,-0.6%,-1.7%
O=C1c2ccccc2C(=O)C1c1nccc2ccccc12,0.631µM*,0.082µM*,3.16µM*,u,1.26µM*,0.151µM*
COC(=O)C(C)Oc1ccc(-c2nccc(-c3cccs3)n2)cc1 (stereo not given),u,10.7%,18.1%,u,24.0%,16.9µM*
COc1ccc(/C=C2\SC(=S)N(NC(=O)c3ccncc3)C2=O)cc1OC,9.5%,1.1%,-3.1%,9.1%,-2.8%,u
COc1ccc(/C(N)=N/OC(=O)c2cc(-c3ccccc3)nc3ccccc23)cc1,-15.6%,-3.3%,2.1%,7.0%,-1.4%,u
CC(=O)c1c(C)[nH]c(C(=O)Nc2ccc(Cl)cc2)c1C,x,0.0%,3.16µM*,u,1.78µM*,9.53µM*
CC(C)(C)N1C(=O)c2ccc(C(=O)O)cc2C1=O,-6.1%,-0.3%,0.1%,-6.9%,-0.3%,4.5%
COCCn1cnc2c(c1=O)c1nc3ccccc3nc1n2/N=C/c1cccc(OC)c1,x,-3.0%,-14.2%,20.6µM*,-6.1%,-10.6%
CN(Cc1ccccc1)C(=O)c1ccc(NC(=O)C2CCCN(C(=O)OC(C)(C)C)C2)cc1 (stereo not given),x,-8.5%,x,20.6µM*,x,x
COC(=O)NNC(=O)Cc1cccc2ccccc12,10.9%,3.2%,0.8%,-4.4%,-5.6%,-11.0%
CCC(=O)N1CCc2cc(OC)c(OC)cc2C1COc1ccccc1OC (stereo not given),20.1%,11.4%,-7.9%,u,2.7%,-2.7%
Cn1nc(C(=O)NNC(=O)c2ccccc2Br)c2ccccc2c1=O,x,-1.4%,-0.4%,13.5%,1.2%,-0.1%
c1ccc2c(-c3nn[nH]n3)cccc2c1,-5.7%,-0.1%,0.9%,8.9%,-0.8%,-1.4%
SMILES,SMN2 splice up,ELG1 genotoxic,NPC1 promoter act,ELG1 repair inh,Rab9 prom act,FLuc modulator
CCN1CCc2nc(NC(=O)c3ccc4c(c3)OCCO4)sc2C1,u,u,u,u,u,10.7µM*
CCCCc1ccc(NC(=O)N2CCNC(=O)C2CC(=O)Nc2ccsc2C(=O)OC)cc1 (stereo not given),x,-3.1%,-3.6%,23.1µM*,-1.7%,u
Cc1nn(-c2ccccc2)c2c1cc1c(=O)[nH]c(=O)nc-1n2-c1cccc(Cl)c1,-22.4%,x,x,x,x,-4.4%
O=C(Cc1csc(NC(=O)Nc2ccc(Cl)cc2)n1)NC1CCCC1,x,-0.1%,16.6%,4.2%,-3.0%,4.78µM*
C/C(=N\NC(=O)c1cc(-c2ccc(C)s2)nc2ccccc12)c1cccnc1,x,13.1%,u,11.0%,u,0.953µM*
CCN(CC)S(=O)(=O)c1cc(NC(=O)CNc2cccc(S(=O)(=O)N3CCOCC3)c2)ccc1C,x,5.17µM*,-27.8%,u,-34.1%,6.3%
O=C(Nc1ccc2c(c1)OCCO2)c1cc(-c2ccccn2)nc2ccc(Br)cc12,-6.7%,14.1%,-4.8%,0.6%,-8.2%,-3.9%
COc1ccc(C2C3=C(CCCC3=O)N(CC(=O)O)C3=C2C(=O)CCC3)cc1Cl,x,0.5%,10.2%,1.9%,-2.9%,-1.7%
CCc1c(C(=O)NNC(=O)Nc2ccc3c(c2)OCO3)csc1C,x,15.6%,-0.2%,7.7%,-2.0%,u
COC(=O)c1sccc1NC(=O)Nc1ccc(C)c(C)c1,x,2.31µM*,1.6%,u,u,0.477µM*
CCOc1ccccc1CNC(=O)CCc1cn(Cc2ccc(Cl)cc2)c2ccccc12,x,x,x,x,x,5.5%
Cc1cc(C)c(C(=O)COC(=O)Cn2c(C)csc2=O)cc1C,x,10.6%,5.5%,3.3%,-0.8%,16.9µM*
COc1ccc(-c2nc(SCC(=O)Nc3cccc(C(C)=O)c3)n[nH]2)cc1,x,x,x,x,x,6.75µM*
OCCNc1cc(-n2nc(-c3ccccc3)cc2-c2ccccc2)ncn1,-11.9%,-1.1%,0.5%,16.4µM*,1.2%,-17.5%
COc1ccc(Nc2nc3ccccc3nc2NS(=O)(=O)c2ccc(Cl)cc2)cc1OC,-7.2%,x,x,x,x,6.75µM*
O=c1c2oc3ccccc3c2ncn1Cc1ccc(Cl)cc1,-11.6%,10.3%,3.5%,u,1.8%,0.4%
CCN1CCN(Cc2ccccc2NC(=O)Nc2ccc(C)cc2)CC1,u,10.3µM*,u,u,3.98µM*,23.9µM*
Cc1ccc(C(=O)/C=C/Nc2cccc([N+](=O)[O-])c2)o1,14.1µM*,u,u,u,3.16µM*,5.36µM*
O=C(CSc1nc(-c2ccccc2)ns1)NCC1CCCO1 (stereo not given),x,u,u,u,27.7%,u
O=C(NC(=S)Nc1ccc(S(=O)(=O)N2CCCC2)cc1)c1cccs1,20.0%,5.4%,6.1%,u,-3.8%,-10.6%
C=CCn1c(SCCOc2ccccc2)nnc1C(C)NC(=O)c1ccccc1 (stereo not given),-1.0%,0.1%,0.4%,-5.2%,-0.9%,-0.9%
